Laboratory results published in PubChem BioAssay (Tox21).
Results filed as inconclusive are left out. Activity calls are given as the source filed them. Unless noted, the call rests on the fitted dose curve; in most records, active means well fitted curve in the direction sought with a large enough effect in the repeat runs; inconclusive means weak or mixed curves; inactive means no such curve, though single readings can be large; an effect the other way counts as inactive or inconclusive.

Assays:
[1] = qHTS assay to identify small molecule antagonists of the estrogen receptor alpha (ER-alpha) signaling pathway using the BG1 cell line in the presence of 0.1 nM 17-beta-estradiol - cell viability counter screen (AID 1259241); further: nearly all actives have a fitted effect of over 40% in size; further: potency means the concentration at half of the fitted maximal effect
In short: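 Viability in VM7Luc4E2 cells after 22 hr compound exposure under 0.1 nM 17beta-estradiol stimulation, by CellTiter-Fluor.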

[2] = qHTS assay to identify small molecule antagonists of the androgen receptor (AR) signaling pathway using the MDA cell line in the presence of 0.5 nM R1881 - cell viability counter screen (AID 1259242); further: nearly all actives have a fitted effect of over 45% in size; further: potency means the concentration at half of the fitted maximal effect
In short: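 Viability of MDA-kb2 cells was multiplexed with the luciferase AR readout; after 16 hr with compounds and R1881 at 0.5 nM final, CellTiter-Fluor fluorescence was recorded.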

[3] = target: Estrogen receptor (Homo sapiens) (UniProt P03372); assay: qHTS assay to identify small molecule antagonists of the estrogen receptor alpha (ER-alpha) signaling pathway using the BG1 cell line in the presence of 0.1 nM 17-beta-estradiol (AID 1259244); further: nearly all actives have a fitted effect of over 50% in size; further: potency means the concentration at half of the fitted maximal effect
In short: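 Estradiol at 0.1 nM (final) stimulates the endogenous ER-alpha of VM7Luc4E2 cells carrying an ERE-driven luciferase; compounds are co-incubated 22 h at 37C and luciferase output quantified by luminescence.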

[4] = qHTS assay to identify small molecule phospholipidosis (PLD) inducers (AID 1259344; active means well fitted curve in the direction sought with a large enough effect; an effect the other way counts as inactive or inconclusive)
In short: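 HepG2 cells on collagen I, attached 4 h at 37 C, were co-treated with compound and LipidTOX Red dye for 24 h at 37 C, then fixed with paraformaldehyde plus Hoechst 33342 and imaged by high-content microscopy for phospholipid accumulation.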

[5] = qHTS assay to identify small molecule HDAC inhibitors (AID 1259364);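 further: wild-type HCT-116 cells with endogenous class I/II HDAC activity; top concentration of the series differs between compounds; nearly all actives have a fitted effect of over 45% in size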
In short: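 Read-out: luminescence of HDAC-Glo I/II reagent, 30 min RT, reflecting class I/II deacetylase activity in whole HCT-116 cells pre-exposed 2 h to DMSO-dissolved compounds.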

[6] = qHTS assay to identify small molecule HDAC inhibitors - cell viability counter screen (AID 1259365); further: series mostly up to about 92 µM; nearly all actives have a fitted effect of over 50% in size
In short: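 Cytotoxicity was gauged in wild-type HCT-116 cells after a brief 2hr treatment with DMSO-dissolved compounds at 37C and 5% CO2, using CellTiter-Glo luminescence developed for 30min at room temperature.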

[7] = qHTS assay to identify small molecule agonists of the sonic hedgehog signaling (Shh) pathway - cell viability counter screen (AID 1259366); further: nearly all actives have a fitted effect of over 50% in size
In short: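 Stable Gli1-Luc NIH/3T3 clone, 2,000 cells/well. Compound exposure 24hr at 37C. Read-out: CellTiter-Fluor fluorescence.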

[8] = qHTS assay to identify small molecule antagonists of the sonic hedgehog signaling (Shh) pathway - cell viability counter screen (AID 1259367); further: nearly all actives have a fitted effect of over 55% in size; further: potency means the concentration at half of the fitted maximal effect
In short: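 NIH/3T3-derived Gli1-Luc reporter cells (2,000 per well) rested 4 hr at 37 C, then received DMSO compounds plus conditioned medium. After 23 hr of treatment, CellTiter-Fluor was added for 1 hr at 37C and fluorescence read.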

[9] = qHTS assay to identify small molecule agonists of the sonic hedgehog signaling (Shh) pathway (AID 1259368; calls by dose curve;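 further: NIH/3T3-derived 3T3Gli1-Luc cells carrying a stable Gli1-driven firefly luciferase reporter; series mostly up to about 92 µM; nearly all actives have a fitted effect of over 15% in size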)
In short: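 A Gli1 transcriptional response element controlled firefly luciferase in 3T3Gli1-Luc cells. Compounds and a positive control were added 4 hr after plating, and cells were incubated a further 24 hr at 37 C before luminescence detection.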

[10] = target: Androgen receptor (Homo sapiens) (UniProt P10275); assay: qHTS assay to identify small molecule antagonists of the androgen receptor (AR) signaling pathway using the MDA cell line in the presence of 0.5 nM R1881 (AID 1259243); further: nearly all actives have a fitted effect of over 50% in size
In short: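 Reporter cells cultured without CO2 receive test chemicals, then 0.5 nM R1881 final; after 16 hr at 37C, ONE-Glo is added and light output recorded.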
On the % scale 0 is the no-effect control and ±100 the full control effect.

Estrogen receptor (Homo sapiens), sequence (P03372 whole entry, looked up): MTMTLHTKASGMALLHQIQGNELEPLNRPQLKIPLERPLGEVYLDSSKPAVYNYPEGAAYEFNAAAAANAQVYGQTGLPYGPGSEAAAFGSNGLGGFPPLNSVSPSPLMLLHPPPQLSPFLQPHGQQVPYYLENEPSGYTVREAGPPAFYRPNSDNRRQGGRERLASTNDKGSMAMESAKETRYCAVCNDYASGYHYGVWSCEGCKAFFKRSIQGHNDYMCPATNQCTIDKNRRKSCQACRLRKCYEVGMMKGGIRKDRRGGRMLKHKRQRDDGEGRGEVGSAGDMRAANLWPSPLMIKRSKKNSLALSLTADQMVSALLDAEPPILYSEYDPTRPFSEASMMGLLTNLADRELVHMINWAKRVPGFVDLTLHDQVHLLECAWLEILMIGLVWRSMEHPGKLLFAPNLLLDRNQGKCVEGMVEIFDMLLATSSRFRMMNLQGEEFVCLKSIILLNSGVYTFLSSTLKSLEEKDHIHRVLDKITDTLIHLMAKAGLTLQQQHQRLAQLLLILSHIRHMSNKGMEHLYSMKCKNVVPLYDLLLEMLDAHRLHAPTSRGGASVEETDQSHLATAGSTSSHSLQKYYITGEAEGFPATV
Androgen receptor (Homo sapiens), sequence (P10275 whole entry, looked up): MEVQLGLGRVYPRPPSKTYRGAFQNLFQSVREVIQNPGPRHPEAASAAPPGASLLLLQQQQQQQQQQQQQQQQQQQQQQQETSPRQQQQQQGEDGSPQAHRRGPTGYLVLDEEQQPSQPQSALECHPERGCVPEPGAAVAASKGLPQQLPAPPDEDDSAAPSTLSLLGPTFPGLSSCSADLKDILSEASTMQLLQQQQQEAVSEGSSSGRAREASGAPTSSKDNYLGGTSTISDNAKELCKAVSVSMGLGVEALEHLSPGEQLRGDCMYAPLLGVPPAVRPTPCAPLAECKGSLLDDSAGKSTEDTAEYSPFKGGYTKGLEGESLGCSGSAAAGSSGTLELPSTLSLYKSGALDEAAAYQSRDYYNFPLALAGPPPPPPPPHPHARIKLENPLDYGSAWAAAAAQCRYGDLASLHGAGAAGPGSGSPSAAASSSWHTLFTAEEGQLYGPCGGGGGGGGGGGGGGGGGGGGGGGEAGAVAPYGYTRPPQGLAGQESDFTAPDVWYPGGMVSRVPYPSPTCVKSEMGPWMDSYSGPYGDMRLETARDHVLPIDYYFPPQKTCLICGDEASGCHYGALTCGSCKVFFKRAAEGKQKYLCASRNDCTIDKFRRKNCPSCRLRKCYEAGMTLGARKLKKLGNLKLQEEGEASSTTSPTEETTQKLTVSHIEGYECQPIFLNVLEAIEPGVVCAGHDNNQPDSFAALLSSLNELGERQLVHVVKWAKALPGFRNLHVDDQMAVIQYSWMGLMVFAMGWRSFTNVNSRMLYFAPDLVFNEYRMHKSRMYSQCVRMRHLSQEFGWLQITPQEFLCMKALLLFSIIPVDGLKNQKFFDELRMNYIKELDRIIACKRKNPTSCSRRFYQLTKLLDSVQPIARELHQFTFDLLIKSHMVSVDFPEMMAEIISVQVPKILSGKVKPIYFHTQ

CC[N+](CC)(CCNC(=O)C(=O)NCC[N+](CC)(CC)Cc1ccccc1Cl)Cc1ccccc1Cl
inactive: Potency [1] | Potency [2] | Potency [3] | Potency [4] | Potency [5] | Potency [6] | Potency [7] | Potency [8] | Potency [9]

Nc1cccc2c1CN(C1CCC(=O)NC1=O)C2=O (stereo not given)
inactive: Potency [1] | Potency [2] | Potency [3] | Potency [4] | Potency [5] | Potency [6] | Potency [7] | Potency [8] | Potency [9]

CCOc1cccc(-n2cc(C(=O)N3CCN(c4cc(C(=O)O)c5ccccc5c4)CC3)nc2-c2ccc(C)cc2)c1
inactive: Potency [1] | Potency [2] | Potency [10] | Potency [5] | Potency [7] | Potency [8] | Potency [9]

COc1cc(C(=O)NCCCCCC(=O)O)cc(OC)c1OC
inactive: Potency [1] | Potency [2] | Potency [3] | Potency [4] | Potency [5] | Potency [6] | Potency [7] | Potency [8] | Potency [9]

O=C1C(=O)c2ccccc2C(O)=C1C1CCC(c2ccc(Cl)cc2)CC1 (stereo not given)
active: Potency [1] 26.6 µM | Potency [2] 23.7 µM | Potency [3] 26.6 µM
inactive: Potency [4] | Potency [5] | Potency [6] | Potency [7] | Potency [8]

CC(C)=CCC/C(C)=C/CC/C(C)=C/CCC(=O)OC/C=C(\C)CCC=C(C)C
inactive: Potency [1] | Potency [2] | Potency [3] | PLD induction [4] -0.0635% [at 1.53 µM] | Potency [5] | Potency [6] | Potency [7] | Potency [8]

CC(C)Nc1cccnc1N1CCN(C(=O)c2cc3cc(NS(C)(=O)=O)ccc3[nH]2)CC1
inactive: Potency [1] | Potency [2] | Potency [3] | Potency [4] | Potency [5] | Potency [6] | Potency [7] | Potency [8] | Potency [9]

CCOC(=O)c1ccc(OCCN2C[C@H](O)[C@@H](O)[C@H](O)[C@H]2CO)cc1
inactive: Potency [1] | Potency [2] | Potency [3] | Potency [4] | Potency [5] | Potency [6] | Potency [7] | Potency [8] | Potency [9]

OC[C@H]1O[C@@H](n2cnc3c(=S)nc[nH]c32)[C@H](O)[C@@H]1O
inactive: Potency [1] | Potency [2] | Potency [3] | Potency [4] | Potency [5] | Potency [6] | Potency [7] | Potency [8] | Potency [9]

O=C(O)CCC(=O)C(=O)O
inactive: Potency [1] | Potency [2] | Potency [3] | Potency [4] | Potency [5] | Potency [6] | Potency [7] | Potency [8] | Potency [9]

C[C@]12CC[C@@H]3c4ccc(O)cc4CC[C@H]3[C@@H]1CC[C@@H]2OC(=O)CCC1CCCC1
inactive: Potency [1] | Potency [2] | Potency [3] | Potency [4] | Potency [5] | Potency [6] | Potency [8] | Potency [9]

CN1C(=O)OC(C)(C)C1=O
inactive: Potency [1] | Potency [2] | Potency [3] | Potency [4] | Potency [6] | Potency [8]

CCOC(=O)[C@H](CCc1ccccc1)N[C@@H](C)C(=O)N(CC(=O)O)C1Cc2ccccc2C1
inactive: Potency [1] | Potency [2] | Potency [3] | Potency [4] | Potency [5] | Potency [6] | Potency [7] | Potency [8]

COc1ncnc(NS(=O)(=O)c2ccc(N)cc2)c1OC
inactive: Potency [1] | Potency [2] | Potency [3] | Potency [4] | Potency [5] | Potency [6] | Potency [7] | Potency [8] | Potency [9]

CCCCC(CC)COP(=O)(O)O (stereo not given)
inactive: Potency [1] | Potency [2] | Potency [3] | Potency [5] | Potency [6] | Potency [7] | Potency [8]

C[C@]1(Cn2ccnn2)[C@H](C(=O)O)N2C(=O)C[C@H]2S1(=O)=O
inactive: Potency [1] | Potency [2] | Potency [3] | Potency [4] | Potency [5] | Potency [6] | Potency [7] | Potency [8] | Potency [9]

CCOC(=O)C1=C(C)NC(C)=C(C(=O)OC)C1c1cccc(Cl)c1Cl (stereo not given)
inactive: Potency [1] | Potency [2] | Potency [3] | Potency [4] | Potency [5] | Potency [6] | Potency [7] | Potency [8] | Potency [9]

Cc1cccc(N(C)C(=S)Oc2ccc3c(c2)CCC3)c1
inactive: Potency [1] | Potency [2] | Potency [3] | PLD induction [4] -4.02% [at 7.66 µM] | Potency [5] | Potency [6] | Potency [7] | Potency [8] | Potency [9]

Clc1ccc(Nc2nnc(Cc3ccncc3)c3ccccc23)cc1
active: Potency [3] 29.8 µM
inactive: Potency [1] | Potency [2] | Potency [4] | Potency [5] | Potency [6] | Potency [9]

O=C(/C=C/c1ccc(O)c(O)c1)O[C@@H]1C[C@@](OC(=O)/C=C/c2ccc(O)c(O)c2)(C(=O)O)C[C@@H](O)[C@@H]1O
inactive: Potency [1] | Potency [2] | Potency [3] | Potency [4] | Potency [5] | Potency [6] | Potency [7] | Potency [8] | Potency [9]

COc1ccccc1Oc1c(NS(=O)(=O)c2ccc(C(C)(C)C)cc2)nc(-c2ncccn2)nc1OCCO
inactive: Potency [1] | Potency [2] | Potency [3] | Potency [4] | Potency [5] | Potency [6] | Potency [7] | Potency [9]
active: Potency [8] 26.6 µM

CCOC(C)=O
inactive: Potency [1] | Potency [2] | Potency [3] | Potency [4] | Potency [5] | Potency [6] | Potency [7] | Potency [8] | Potency [9]

CCOC(=O)/C=C/C(=O)OCC
inactive: Potency [1] | Potency [2] | Potency [3] | Potency [5] | Potency [6] | Potency [7] | Potency [8]

O=C=Nc1ccc(Cl)c(Cl)c1
inactive: Potency [1] | Potency [2] | Potency [3] | Potency [5] | Potency [6] | Potency [7] | Potency [8] | Potency [9]

C/C=C(/C(=C/C)c1ccc(O)cc1)c1ccc(O)cc1
inactive: Potency [1] | Potency [2] | Potency [3] | Potency [4] | Potency [5] | Potency [6] | Potency [9]

C=Cc1ccc(S(=O)(=O)O)cc1
inactive: Potency [1] | Potency [2] | Potency [3] | Potency [4] | Potency [5] | Potency [6] | Potency [7] | Potency [9]
